The list is not random: actives were taken first. Their share in the collection is about 2.1%.
PLC-beta3 inh: blocks human PLC-beta3 enzyme activity. Q01970. Purified PLC-beta3, fluorogenic substrate, fluorescence. inhibition, % at 12.2 µM. 0.18% of 370,000 active. AID 720704; in the data active = inhibition above about 11%
Rce1 inhib: inhibitors of yeast Ras-converting enzyme; Q03530; yeast membranes, quenched prenylated peptide cleavage fluorescence; calls only; 0.27% of 290,000 active; AID 2563;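 active = fall in fluorescence gain of 50% or more versus controls, with final raw signal at or below 3038400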
Target sequence (Q03530 whole entry, looked up): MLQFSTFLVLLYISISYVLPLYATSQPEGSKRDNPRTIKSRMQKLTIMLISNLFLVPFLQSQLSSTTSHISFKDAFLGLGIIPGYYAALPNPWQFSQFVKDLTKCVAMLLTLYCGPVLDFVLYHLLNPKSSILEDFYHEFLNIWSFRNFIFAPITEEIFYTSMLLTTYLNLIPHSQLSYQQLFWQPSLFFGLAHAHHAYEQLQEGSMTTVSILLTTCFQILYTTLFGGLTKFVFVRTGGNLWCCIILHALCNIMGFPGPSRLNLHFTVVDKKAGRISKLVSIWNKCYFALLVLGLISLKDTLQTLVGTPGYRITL
ADAM17 inh: inhibitors of human ADAM17. P78536. recombinant ADAM17, EDANS/DABCYL FRET peptide cleavage. inhibition, % at 6.95 µM. 0.83% of 370,000 active. AID 720648;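 active = inhibition above the mean of compounds lying between control limits plus 3 SD, set per campaign, cut at about 8.5% in these data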
PLC-gamma1 inh: blocks human PLC-gamma1 enzyme activity; purified PLC-gamma1, fluorogenic substrate, fluorescence; AID 720700; P19174; inhibition, % at 12.2 µM; 0.84% of 370,000 active; in the data active = inhibition above about 9.5%
ADAM10 inh: inhibits human ADAM10 | 0.62% of 370,000 active | recombinant ADAM10, EDANS/DABCYL FRET peptide cleavage, 3 h | inhibition, % at 7 µM;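 active = inhibition above a per-campaign cutoff equal to the mean of compounds falling between control-based bounds plus 3 SD, cut at about 20% in these data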
ADAM10 confirm: human ADAM10 inhibition, confirmation | shares compounds with ADAM10 inh | 1% of 2,100 active | ADAM10 QFRET peptide cleavage, EDANS fluorescence | inhibition, % at 6.95 µM;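 active = inhibition above about 20% chosen separately for each screening run, limit read from the data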
ADAM17 ctr: counter-screen for ADAM10 exosite inhibitors: inhibitors of human ADAM17; shares compounds with ADAM10 inh; ADAM17 QFRET peptide cleavage, EDANS fluorescence; inhibition, % at 6.95 µM; 0.5% of 2,100 active; AID 743214;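 active = mean triplicate inhibition above the solvent-only control wells' mean plus 3 SD, cut at about 12% in these data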
ADAM10 ctr: inhibits human ADAM10 in ADAM17 exosite counter-screen; shares compounds with ADAM17 inh; inhibition, % at 6.95 µM; recombinant ADAM10, EDANS/DABCYL FRET peptide cleavage, 3 h; AID 743256; 47% of 2,900 active;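 active = mean inhibition over the triplicate runs exceeds the activity threshold set in the earlier primary screen, cut at about 20% in these data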
ADAM17 confirm: human ADAM17 inhibition, confirmation | recombinant ADAM17, EDANS/DABCYL QFRET peptide cleavage | 65% of 2,900 active | shares compounds with ADAM17 inh | inhibition, % at 6.95 µM | AID 743257;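 active = mean inhibition across replicates above the hit cutoff set in the primary screen, cut at about 8.5% in these data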
Large screens that a line does not name were inactive (follow-up assays come after a bar, where shown).

Cc1cc(C)c(CSc2ncc(-c3ccc([N+](=O)[O-])cc3)[nH]2)c(C)c1	ADAM17 inh 11.0, ADAM10 inh 34.4 | ADAM10 confirm inactive | ADAM17 ctr inactive | ADAM10 ctr 41.1 | ADAM17 confirm 23.3
Cc1ccc(NC(=O)CSc2nn(-c3ccc(Cl)cc3)c(=S)s2)cc1S(=O)(=O)N(C)C	ADAM17 inh 9.8, ADAM10 inh 25 | ADAM10 confirm inactive | ADAM17 ctr inactive | ADAM10 ctr 28 | ADAM17 confirm 20
COc1ccc(-n2c(=S)[nH]c3cc(C(=O)O)ccc3c2=O)cc1	none
CN(C)c1ccc(/C=C(\C#N)C(=O)Nc2nc3c(s2)CCN(Cc2ccccc2)C3)cc1	none
COc1ccc(C(CC(=O)c2ccc(C)cc2)Nc2ccc([N+](=O)[O-])cc2)cc1 (configuration not stated)	ADAM17 inh 14, ADAM10 inh 20 | ADAM10 confirm inactive | ADAM17 ctr inactive | ADAM10 ctr inactive | ADAM17 confirm 13
COC(=O)c1ccc(CN(c2ccc(C(=O)O)c(O)c2)S(=O)(=O)c2ccc(Cl)c([N+](=O)[O-])c2)cc1	ADAM17 inh 10.7, ADAM10 inh 23.2 | ADAM10 confirm inactive | ADAM17 ctr inactive | ADAM10 ctr 38.6 | ADAM17 confirm 22.9
COc1ccc(OC)c(-c2nnc3n2N=C(c2ccc(OC)c(OC4CCCC4)c2)CS3)c1	ADAM17 inh 17, ADAM10 inh 31 (no result: Rce1 inhib) | ADAM10 confirm inactive | ADAM17 ctr inactive | ADAM10 ctr inactive | ADAM17 confirm inactive
COC(=O)c1cc(-c2ccccc2)n(CCN)c1C	none
Oc1ccc(C[C@@H]2CNCCN2CCC23CC4CC(CC(C4)C2)C3)cc1	none
COc1ccc(-c2cn[nH]c2-c2ccc(OCc3ccccc3)cc2O)cc1OC	ADAM17 inh 9.7, ADAM10 inh 33 | ADAM10 confirm inactive | ADAM17 ctr inactive | ADAM10 ctr 34 | ADAM17 confirm 16
CCC(=O)NCCc1nc2cc(NC(=O)c3ccco3)ccc2n1C	none
CCOC(=O)c1sc(NC(=O)CN2C(=O)NC3(CC(C)CC(C)(C)C3)C2=O)cc1C (configuration not stated)	ADAM17 inh 12.6, ADAM10 inh 24.2 | ADAM10 confirm inactive | ADAM17 ctr inactive | ADAM10 ctr inactive | ADAM17 confirm 13.6
COc1ccc(NC(=O)c2cc(S(=O)(=O)N(Cc3ccccc3)c3ccccc3)ccc2Cl)cn1	ADAM17 inh 9.6, ADAM10 inh 20 | ADAM10 confirm inactive | ADAM17 ctr inactive | ADAM10 ctr 23 | ADAM17 confirm 12
Cc1nn(C)cc1/C=N/NC(=S)Nc1ccc(Cl)cc1Cl	none
COc1ccc(NC(=O)CC2C(=O)N(C)C(=S)N2CCc2ccc(F)cc2)cc1 (configuration not stated)	ADAM17 inh 12, ADAM10 inh 21 | ADAM10 confirm inactive | ADAM17 ctr inactive | ADAM10 ctr 25 | ADAM17 confirm 14
O=C(Nc1ccc(OC(F)F)cc1)Nc1cccc(C(F)(F)F)c1	ADAM17 inh 10, ADAM10 inh 25 | ADAM10 confirm inactive | ADAM17 ctr inactive | ADAM10 ctr 31 | ADAM17 confirm 16
COCCNC(=O)c1c(N)[nH]c(C(=O)c2ccc(Br)cc2)c1-c1c(OC)ccc2ccccc12	none (no result: Rce1 inhib)
Cc1ccc(S(=O)(=O)N(CCCc2c(C)nc[nH]c2=O)c2ccccc2)cc1	none (no result: Rce1 inhib)
C=CCc1cccc(CNc2nc3ccccc3n2C)c1O	ADAM17 inh 10.9, ADAM10 inh 20.1 | ADAM10 confirm inactive | ADAM17 ctr inactive | ADAM10 ctr 32.2 | ADAM17 confirm 16.9
COc1cc(NC(=S)NCCC(c2ccccc2)c2ccccc2)cc(OC)c1	ADAM17 inh 11.6, ADAM10 inh 22.9 | ADAM10 confirm inactive | ADAM17 ctr inactive | ADAM10 ctr 20.2 | ADAM17 confirm 12.6
Cc1ccc(NC(=S)NNC(=O)CSc2nnc(SCc3cccc4ccccc34)s2)cc1	ADAM17 inh 9.3, ADAM10 inh 21.0 (no result: Rce1 inhib) | ADAM10 confirm inactive | ADAM17 ctr inactive | ADAM10 ctr 26.0 | ADAM17 confirm 11.5
COc1cc(NC(=O)C2CCCN(S(=O)(=O)c3cccs3)C2)cc(OC)c1 (configuration not stated)	none (no result: Rce1 inhib)
O=C(c1cccs1)N1CCc2c([nH]c3ccccc23)C1c1ccc(Cl)cc1 (configuration not stated)	ADAM17 inh 18.8, ADAM10 inh 30.9 | ADAM10 confirm inactive | ADAM17 ctr inactive | ADAM10 ctr inactive | ADAM17 confirm 11.3
O=C(COc1ccccc1F)c1ccc(O)cc1O	none
COC(=O)C1CN(Cc2cn(Cc3ccc(C)cc3)nn2)CCS(=O)(=O)N1Cc1ccc(C)cc1 (configuration not stated)	none (no result: Rce1 inhib)
O=C(COC(=O)c1ccc(Cl)c(S(=O)(=O)N2CCCCCC2)c1)Nc1ccccc1	ADAM17 inh 10, ADAM10 inh 20 | ADAM10 confirm inactive | ADAM17 ctr inactive | ADAM10 ctr 49 | ADAM17 confirm 27
O=C(O)COc1ccccc1C(Nc1cccnc1)c1cc(Cl)c2cccnc2c1O (configuration not stated)	none (no result: PLC-beta3 inh, ADAM17 inh, PLC-gamma1 inh, ADAM10 inh)
CCCCCOC(=O)Nc1ccc(S(=O)(=O)Nc2cccc([N+](=O)[O-])c2)cc1	ADAM17 inh 11, ADAM10 inh 27 | ADAM10 confirm inactive | ADAM17 ctr inactive | ADAM10 ctr 24 | ADAM17 confirm 13
CC1(C(=O)OCC(=O)Nc2nc(-c3ccc(F)c(F)c3)cs2)CC1(Cl)Cl (configuration not stated)	ADAM17 inh 9.3, ADAM10 inh 21 | ADAM10 confirm inactive | ADAM17 ctr inactive | ADAM10 ctr 24 | ADAM17 confirm 16
CCCCCCNC(=O)CC(c1ccccc1)c1cc(Br)ccc1O (configuration not stated)	ADAM17 inh 23.5, ADAM10 inh 34.7 | ADAM10 confirm inactive | ADAM17 ctr inactive | ADAM10 ctr 41.0 | ADAM17 confirm 22.4
O=C(CN1C(=O)NC2(CCCc3ccccc32)C1=O)NCc1ccc(Cl)cc1Cl (configuration not stated)	none
O=C(CCSC1=NCCCN1)c1ccc(F)cc1	none (no result: Rce1 inhib)
CCC[C@H]1CN(c2ccc(Br)cc2)C(=O)[C@@H]1CC(=O)Nc1ccccc1	ADAM17 inh 18.2, ADAM10 inh 24.3 (no result: Rce1 inhib) | ADAM10 confirm inactive | ADAM17 ctr inactive | ADAM10 ctr 19.8 | ADAM17 confirm inactive

Screening results deposited in PubChem by several laboratories.
